TROY NFkB inh – TROY signaling inhibition; inhibition, % at 10 µM; Q293 LMP1-TROYcd NF-kB luciferase reporter, 4 h; 0.98% of 360,000 active;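 active = compounds whose plate-normalised and pattern-corrected inhibition of the luciferase reporter signal at the single screening dose is 50% or more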
LGR2 antag – Drosophila LGR2 receptor signaling inhibition; HEK293 LGR2, CRE-luciferase, bursicon-stimulated, 4 h; inhibition, % at 9.99 µM; 0.35% of 380,000 active;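 active = drop in luminescence signal, shown as inhibition above about 50% in the replicate tests, limit read from the data, passing the limit was not always enough; inconclusive = probably only some replicates passing the limit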;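 note: agonist challenge used bursicon conditioned medium at about half maximal strength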
HSP90 inh – HSP90 refolding inhibition in rabbit reticulocyte lysate. 0.91% of 290,000 active. inhibition, % at 5.6 µM. luciferase refolding luminescence, 3 h;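 active = inhibition above the screen-wide mean plus 3 SD, computed separately per campaign, cut at about 16% in these data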;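 note: inhibitors lower the luminescence because luciferase stays unfolded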
TWEAK Fn14 block – blocks TWEAK-Fn14 interaction in a reporter cell assay. TWEAK-stimulated Fn14 reporter cells, luciferase luminescence, 8 h. inhibition, % at 10 µM. 2% of 360,000 active. AID 1159606; in the data active = inhibition above about 50%
HSP90 inh confirm – confirmation of HSP90 inhibitors; rabbit reticulocyte lysate, luciferase refolding luminescence, 3 h; shares compounds with HSP90 inh; inhibition, % at 5.9 µM; 64% of 2,300 active; in the data active = inhibition above about 18%
FLuc counter – blocks native firefly luciferase in HSP90 counter-screen; 48% of 2,300 active; purified native firefly luciferase, luminescence; shares compounds with HSP90 inh; inhibition, % at 5.9 µM;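 active = inhibition above the mean inhibition of all tested sample wells plus 3 SD, cut at about 10% in these data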
Target sequence (P08659 whole entry, looked up): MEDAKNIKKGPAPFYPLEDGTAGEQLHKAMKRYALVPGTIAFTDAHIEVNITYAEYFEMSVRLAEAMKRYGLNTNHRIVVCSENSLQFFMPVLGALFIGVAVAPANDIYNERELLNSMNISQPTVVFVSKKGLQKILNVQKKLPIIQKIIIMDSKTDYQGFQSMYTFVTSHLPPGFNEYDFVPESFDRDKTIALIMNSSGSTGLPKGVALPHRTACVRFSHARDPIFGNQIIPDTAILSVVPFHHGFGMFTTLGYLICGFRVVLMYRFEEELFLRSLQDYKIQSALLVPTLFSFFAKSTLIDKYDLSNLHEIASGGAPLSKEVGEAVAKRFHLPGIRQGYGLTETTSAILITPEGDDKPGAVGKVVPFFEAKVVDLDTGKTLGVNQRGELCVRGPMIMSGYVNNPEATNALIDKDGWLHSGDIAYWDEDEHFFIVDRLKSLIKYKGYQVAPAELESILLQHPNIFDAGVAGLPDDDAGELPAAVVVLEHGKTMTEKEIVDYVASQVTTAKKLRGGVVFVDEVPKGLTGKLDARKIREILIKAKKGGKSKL
Large screens that a line does not name were inactive (follow-up assays come after a bar, where shown). A selection: hits, their analogues and other compounds. The true share with any hit is near 2.2%.

O=C1CN(Cc2ccc(F)cc2)C[C@@H]2[C@H](c3ccc(-c4cccnc4)cc3)[C@@H](CO)N12	none (no result: TROY NFkB inh, HSP90 inh, TWEAK Fn14 block)
Cc1csc(NC(=O)C2COc3ccccc3O2)n1 (stereo not given)	HSP90 inh 46, TWEAK Fn14 block 78 (no result: LGR2 antag) | HSP90 inh confirm 63 | FLuc counter 56
NNC(=O)c1ccc2nc(-c3ccc(Br)cc3)cn2c1	none
CCN(CC)c1ccc2cc(/C(N)=N/NC(=O)c3cccs3)c(=O)oc2c1	HSP90 inh 21.5 (no result: TROY NFkB inh, LGR2 antag, TWEAK Fn14 block) | HSP90 inh confirm inactive | FLuc counter inactive
CC(=O)N1CCc2c(sc(NC(=O)C3COc4ccccc4O3)c2C(N)=O)C1 (stereo not given)	none
c1cncc(-c2ccc3ncnc(NCc4ccc5c(c4)OCO5)c3c2)c1	none (no result: HSP90 inh)
CCOC(=O)c1c(C)[nH]c(C(=O)N/N=C/c2ccc(Br)cc2)c1C	TWEAK Fn14 block 55
CN(C)C(=O)[C@H]1[C@H](CO)[C@H]2Cn3c(ccc(-c4ccccc4)c3=O)[C@@H]1N2Cc1ccccn1	none (no result: TROY NFkB inh, HSP90 inh, TWEAK Fn14 block)
CN1CCN(C(=O)C2=C[C@@H](c3ccc(Br)cc3)C[C@@H](OCc3ccc(CO)cc3)O2)CC1	HSP90 inh 25 | HSP90 inh confirm inactive | FLuc counter inactive
COCC(=O)N1CC(=O)N2[C@H](CO)[C@H](c3ccc(-c4ccccc4F)cc3)[C@@H]2C1	none (no result: TROY NFkB inh, HSP90 inh, TWEAK Fn14 block)
COc1cc(NC(=O)COc2ccc(Cl)cc2)ccc1NC(=O)C(C)C	none
CC1(C)Cc2nc3sc4c(SCC(=O)O)ncnc4c3cc2CO1	HSP90 inh 18.9 | HSP90 inh confirm 30.8 | FLuc counter inactive
O=C(CSc1ncn(-c2ccccc2)n1)N1CCN(c2ccccc2)CC1	HSP90 inh 35 (no result: LGR2 antag) | HSP90 inh confirm inactive | FLuc counter inactive
COc1ccccc1N/C=C/c1onc(C)c1[N+](=O)[O-]	TROY NFkB inh 71.5, LGR2 antag 72.9, HSP90 inh 38.7, TWEAK Fn14 block 78.3 | HSP90 inh confirm 78.2 | FLuc counter 71.2
Cc1ccc(NC(=S)NCCSc2ccc(Cl)cc2)cc1	none
COc1ccc(N2CCCn3c2nc2c3c(=O)n(CCN3CCOCC3)c(=O)n2C)cc1	none (no result: LGR2 antag, HSP90 inh)
CN1C(=O)c2cc(NC(=O)Nc3ccccc3F)ccc2OC[C@@H]2O[C@@H](CC(=O)NCCc3ccncc3)CC[C@H]21	none (no result: TROY NFkB inh, HSP90 inh, TWEAK Fn14 block)
O=C(CN1C(=O)C2C3C=CC(C3)C2C1=O)Nc1ccc(F)cc1 (stereo not given)	none
Cc1nc([N+](=O)[O-])c(Br)n1CC(=O)c1ccc2ccccc2c1	HSP90 inh 17 (no result: LGR2 antag)
Cc1cc(C(=O)N/N=C/c2c(C)nn(-c3ccccc3)c2C)n[nH]1	none
CC(=O)c1ccccc1OCCCN1CCCCC1	HSP90 inh 28 (no result: LGR2 antag) | HSP90 inh confirm inactive | FLuc counter inactive
O=S(=O)(O)c1cccc(N=Nc2c(O)ccc3ccccc23)c1	HSP90 inh 33 | HSP90 inh confirm 34 | FLuc counter inactive
CC(C)Oc1ccc(/C(O)=C2/C(=O)C(=O)N(Cc3cccnc3)C2c2ccco2)cc1 (stereo not given)	HSP90 inh 20 (no result: LGR2 antag) | HSP90 inh confirm inactive | FLuc counter 15
COCC(=O)N1C[C@@H]2[C@H](c3ccccc31)[C@H](CO)N2C(=O)Nc1ccccc1Cl	none (no result: TROY NFkB inh, HSP90 inh, TWEAK Fn14 block)
Brc1ccccc1OCCCN1CCCCCC1	none
CO[C@@H]1CN(C)C(=O)c2ccc(NC(=O)C3CCOCC3)cc2OC[C@H](C)N(Cc2nccs2)C[C@H]1C	none (no result: TROY NFkB inh, HSP90 inh, TWEAK Fn14 block)
O=C(C1CC(=O)N(c2ccc3c(c2)OCCO3)C1)N1CCN(S(=O)(=O)c2ccccc2F)CC1 (stereo not given)	TWEAK Fn14 block 83 (no result: HSP90 inh)
CCN(CC)S(=O)(=O)c1ccc(C)c(NC(=O)CN(C)C)c1	TROY NFkB inh 53.4, HSP90 inh 48.8 | HSP90 inh confirm inactive | FLuc counter inactive

Compound activity (PubChem)
